GRP78 ERSR act: qHTS for Inducers of the Endoplasmic Reticulum Stress Response (ERSR) in Human Glioma: qHTS; U87-MG GRP78 promoter luciferase reporter, 16 h; Potency, µM, for the others: at the top dose activation, hits mostly activators; actives 0.02% (n = 420,000); AID 602332, 2012; further: potency means the concentration at half of the fitted maximal effect; series mostly up to about 76 µM; % of control where 0% means no effect; nearly all actives have a fitted effect of over 35% in size
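ERSR induction read as luciferase luminescence (Bright-Glo, 10 min at room temperature) in stably transfected human U87-MG glioma cells exposed to compounds for 16 h, using GRP78 as sensor.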
D3 ag: qHTS of D3 Dopamine Receptor Agonist: qHTS; D3R DiscoveRx beta-arrestin cells, luminescence, 90 min; max activation, %; D(3) dopamine receptor (Homo sapiens), P35462; AID 652048, 2013; actives 0.58% (n = 410,000); in the data active means max activation above about 30%; further: 0% is about no effect
Target sequence (P35462 whole entry, looked up): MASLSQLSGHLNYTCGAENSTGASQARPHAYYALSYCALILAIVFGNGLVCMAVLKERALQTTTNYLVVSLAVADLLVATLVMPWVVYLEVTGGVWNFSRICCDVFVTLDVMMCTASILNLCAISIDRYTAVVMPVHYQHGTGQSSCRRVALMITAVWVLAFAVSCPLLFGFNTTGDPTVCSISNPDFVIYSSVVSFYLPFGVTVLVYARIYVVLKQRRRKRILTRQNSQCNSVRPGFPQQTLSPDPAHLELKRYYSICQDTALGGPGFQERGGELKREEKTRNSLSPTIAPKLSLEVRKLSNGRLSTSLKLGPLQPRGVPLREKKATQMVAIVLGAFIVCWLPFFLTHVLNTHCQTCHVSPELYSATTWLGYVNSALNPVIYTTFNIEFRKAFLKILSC
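Agonist mode: compounds and dopamine controls were applied to plated cells for 90 min at 37 degrees C after an overnight attachment at 1500 cells/well. Luminescent read-out followed 30 - 60 minutes at room temperature with DiscoveRx detection reagent.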
D3 antag: qHTS of D3 Dopamine Receptor Antagonist: qHTS; actives 2.5% (n = 360,000); max response, negative = inhibition, %; AID 652054, 2013; D3R cells, DiscoveRx beta-arrestin luminescence, antagonist mode; hits give low values; in the data active means max response below about -50%; inconclusive means no clear call, values can overlap the other calls; further: on the % scale 0 is the no-effect control and ±100 the full control effect
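Cells expressing the human receptor were seeded at 1500 cells/well, incubated overnight at 37 degrees C in 5% CO2, then exposed to library compounds with dopamine controls for 90 minutes at 37 degrees C before luminescent detection.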
Nrf2 activator: qHTS of Nrf2 Activators; Potency, µM (series often up to 46.1 µM), without a hit: at the highest dose activation, usual class: activators; AID 624171, 2012; AREc32 ARE-luciferase reporter (MCF7-derived line), luminescence, 24 h; actives 0.31% (n = 410,000); further: potency means the concentration at half of the fitted maximal effect; % of control where 0% means no effect; nearly all actives have a fitted effect of over 65% in size
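Cells of the AREc32 ARE-luciferase line are plated in OPTI-MEM containing 5% FBS and left overnight at 37 deg C. Compounds are pinned in, incubation continues 24 hr, and firefly luciferase signal is then measured.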
An asterisk follows results filed as active; u = inconclusive; x = not tested or not shown; [ ] = remark or other dose. The list is not random: actives were taken first. Their share in the collection is about 3%. Unless noted, the call rests on the fitted dose curve; in most records, active means well fitted curve in the direction sought with a large enough effect; inconclusive means small, poorly fitted or top-dose-only effect, or another doubt; inactive means no such curve, though single readings can be large; an effect the other way counts as inactive or inconclusive.

SMILES	GRP78 ERSR act	D3 ag	D3 antag	Nrf2 activator
N[C@H](C(=O)O)[C@H]1C[C@H]1C(=O)O	2%	x	x	x
COC(=O)c1cc2nc(-c3ccc(OC)c(OC)c3)cc(C(F)(F)F)n2n1	-1%	0	-70*	0%
CN1[C@@H]2CCC[C@@H]1CC(NC(=O)c1nn(C)c3ccccc13)C2 (some centres not stated)	-1%	x	x	x
COc1cccc(C2(CC(=O)N3CCCOc4c(cccc4OC)C3)CC(=O)N(C)C2=O)c1 (configuration not stated)	0%	x	x	x
O=C(O)c1cccc(N2C(=O)c3cc([N+](=O)[O-])cc4cc([N+](=O)[O-])cc(c34)C2=O)c1	-11%	-25	-58*	2%
C=C1CCN(C(CC(C)C)C(=O)O)S(=O)(=O)c2ccccc21 (configuration not stated)	-4%	x	x	x
CC[C@@H]1/C=C(\C)C[C@H](C)C[C@H](OC)[C@H]2O[C@@](O)(C(=O)C(=O)N3CCCC[C@H]3C(=O)O[C@H](/C(C)=C/[C@@H]3CC[C@@H](Cl)[C@H](OC)C3)[C@H](C)[C@@H](O)CC1=O)[C@H](C)C[C@@H]2OC	x	-3	x	x
Fc1ccccc1COc1ccc(Br)cc1CNCc1ccncc1	-13%	-12	-68*	-1%
CCC1CN(Cc2cn[nH]c2-c2ccc(F)cc2)Cc2cc(OC)ccc2O1 (configuration not stated)	-2%	x	x	x
CC(C)C(O)(C#CCN1CCCCC1)c1ccccc1 (configuration not stated)	-6%	-29	-71*	-1%
O=C(Nc1ccc2nsnc2c1)c1cccs1	1%	0	9	8.9µM*
O=C(Nc1ccccc1F)c1csc(COCCO)n1	-1%	-24	-134*	0%[9.22 µM]
O=C(CN1CCC(n2nnc3cc(F)ccc32)CC1)Nc1ccc2c(c1)CCC2	-2%	-11	-76*	0%
COc1cc([C@@H]2c3cc4c(cc3C(O[C@@H]3O[C@@H]5CO[C@@H](C)O[C@H]5[C@H](O)[C@H]3O)C3COC(=O)[C@@H]32)OCO4)cc(OC)c1OP(=O)(O)O (some centres not stated)	x	-6	x	x
Cc1ccccc1-c1nc(CN2CCC(C(=O)NCCCN3CCCC3)CC2)c(C)o1	-1%	-3	-57*	0%
COc1ccc2[nH]c3c4c(ccc3c2c1)C(=O)C=CC4=O	-11%	-18	-105*	14%
O=S(=O)(Nc1cccc2cccnc12)c1cccs1	-11%	x	x	x
Clc1ccc(OCCCN2CCCC2)cc1Cl	1%	-36	-66*	-1%
Cc1cccnc1-c1cccc2c1OC(CNC(=O)C1CCCc3c1[nH]c1ccccc31)C2 (configuration not stated)	-1%	x	x	x
CC(C)(CN1CCN(Cc2ccccc2)CC1)NS(=O)(=O)c1ccc(Cl)cc1	-3%	-18	-61*	5%
OCC1(Cc2cccc(F)c2)CCN(Cc2ccc3cccc(F)c3n2)CC1	-6%	-7	-75*	7%
Cc1nn(-c2ccc(F)cc2)c2nc(N)c(C#N)c(-c3ccc(O)c(O)c3)c12	-2%	-2	4	-1%
CC(=O)Nc1ccccc1-c1nc2ccccc2n(CC(=O)Nc2cccc(C)c2C)c1=O	-2%	3	x	0%
Cn1ccc2c(-c3ccc(CO)cc3)cc3c(c21)C1CCC3C1 (configuration not stated)	-3%	-14	-65*	5%
Cc1cc(C)c(C#N)c(SCC(=O)c2cccs2)n1	3%	2	u	u
SMILES	GRP78 ERSR act	D3 ag	D3 antag	Nrf2 activator
COc1cc(-c2ccc3c(=O)c4ccccc4n(C)c3c2)cc(OC)c1OC	5%	68*	149	1%
COc1ccc(OC)c(/C=C/c2c3ccccc3cc[n+]2C)c1	-3%	x	x	x
O=S(=O)(Nc1ccc(N=Nc2ccccc2)cc1)c1ccccc1	1%	-12	-52*	0%
CC(C)(C)n1ncc2c(=O)n(Cc3ccccc3F)cnc21	-3%	x	x	x
S=c1[nH]nc(Cc2cccc3ccccc23)n1-c1ccccc1	-2%	-1	-51*	0%
c1ccc2c(OCCCCN3CCCC3)cccc2c1	-2%	-1	u	-1%
CCOC(=O)Cn1c(=O)oc2cc(S(=O)(=O)NCc3ccc(F)cc3)ccc21	u	-3	x	2%
CS(=O)(=O)NCCCNc1ccc(C(F)(F)F)cc1[N+](=O)[O-]	-3%	-10	-3	0%
O=C(CN(c1cccc(C(F)(F)F)c1)S(=O)(=O)c1ccc(Cl)c([N+](=O)[O-])c1)NCc1ccccc1	7%	-7	29	2%
Cc1cc(C(=O)Nc2ccccc2-c2nc(CNC(=O)C3COc4ccccc4O3)c(C)o2)c(C)o1 (configuration not stated)	0%	x	x	x
Cc1[nH]nc(SCC(=O)N2CCCC2)c1[N+](=O)[O-]	6%	2	-13	1%
Cc1ccc2ccc(S(=O)(=O)n3nc(C)cc3C)cc2c1	-1%	-10	-60*	0%
COc1cc(-c2cc(C)c3c(OC)ccc(OC)c3n2)cc2c1OCCN(C(=O)Cn1nc(C)cc1C)C2	-5%	x	x	x
COCC(=O)Nc1cc(C(=O)N2CC3(C)CC2CC(C)(C)C3)c2c(c1)nc(-c1ccncc1)n2C (configuration not stated)	6%	x	x	x
S=C1NCCc2ccc(Cl)cc2C1c1ccccc1Cl (configuration not stated)	-2%	-2	-71*	5%
CN(C)c1cccc(C(=O)Nc2nc3ccccc3[nH]2)c1	-12%	-15	u	-2%
COc1ccc(C(=O)CCN2CCN(c3ccccc3OC)CC2)cc1	-17%	-21	-83*	-1%
OCCOCCN1CCN([C@@H](c2ccccc2)c2ccc(Cl)cc2)CC1	-3%	x	x	x
CCCCc1cc(=O)oc2cc(C)c(CN3CCCC3)c(O)c12	-3%	30*	16	0%
CC(=O)CC/C=C(\C)CC/C=C(\C)CC/C=C(\C)CCC=C(C)C	x	-5	x	x
CCCc1[nH]nc2c1C(C1CCCCC1)C(C#N)=C(N)O2 (configuration not stated)	35µM*	-1	-3	25%
Cc1ccccc1Cc1c(C)nc2ncnn2c1C	-3%	6	13	0%
COc1ccc(C(=O)Nc2nc(-c3nnn(-c4ccc(C(C)C)cc4)c3C)ns2)cc1	-2%	-8	x	3%
COC(=O)c1ccc(C)c(N(CCO)CCO)c1	-3%	36*	-6	0%
CCOC(=O)N1CCN(c2c(NCCc3ccccc3)c(=O)c2=O)CC1	-3%	3	16	0%
CC(=O)OCCNc1cc(Sc2nc3ccccc3[nH]2)c2nonc2c1[N+](=O)[O-]	-14%	-28	-79*	3%
Cn1nnnc1Sc1ncnc2scc(-c3ccc(Br)cc3)c12	-10%	x	x	-4%
C[C@H]1[C@H](C)CC[C@]2(C=O)CC[C@]3(C)C(=CC[C@@H]4[C@@]5(C)C[C@@H](O)[C@H](O)[C@@](C)(CO)[C@@H]5CC[C@]43C)[C@H]12	-5%	x	x	x
